Bioassay records from PubChem BioAssay.
An excerpt weighted towards active compounds, which were near 1.4% of everything screened.
GRK2 inh: compounds blocking aptamer binding on GRK2 – biochemical, human GRK2, bead flow cytometry, HTS, primary screen. Beta-adrenergic receptor kinase 1 (Homo sapiens), P25098. FAM-aptamer displacement from GRK2. inhibition of aptamer binding, % at 10 µM. hit rate 0.59% among 330,000;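 active means inhibition of aptamer binding above 40%, roughly 3 SD of noise, on plates passing a quality check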;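 further: median bead fluorescence of bound FAM aptamer so fluorescent compounds give negative values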
VLA-4 inh: inhibition in human VLA-4 binding assay, primary screen, VLA-4 allosteric modulator project, MLPCN library, flow cytometry, VLA-4 expressing cells. Integrin alpha-4 (Homo sapiens), P13612. ligand binding flow cytometry. inhibition, % (about 7 µM as worked out from the volumes in the protocol). hit rate 0.2% among 330,000; in the data active means inhibition above about 50%
A3G deaminase: APOBEC3G DNA deaminase inhibitors, primary screen, biochemical, fluorescence, single-stranded DNA substrate, uHTS; DNA dC->dU-editing enzyme APOBEC-3G (Homo sapiens), Q9HC16; hit rate 0.28% among 330,000; recombinant A3G, ssDNA deamination FAM/TAMRA fluorescence; inhibition, % at 20 µM;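 active means inhibition of at least 40% at 20 µM, with no more than 30% in the related APOBEC3A deaminase screen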;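 further: plate controls were DMSO wells with A3G for no effect and wells lacking A3G enzyme for full effect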
Target sequence (Q9HC16 whole entry, looked up): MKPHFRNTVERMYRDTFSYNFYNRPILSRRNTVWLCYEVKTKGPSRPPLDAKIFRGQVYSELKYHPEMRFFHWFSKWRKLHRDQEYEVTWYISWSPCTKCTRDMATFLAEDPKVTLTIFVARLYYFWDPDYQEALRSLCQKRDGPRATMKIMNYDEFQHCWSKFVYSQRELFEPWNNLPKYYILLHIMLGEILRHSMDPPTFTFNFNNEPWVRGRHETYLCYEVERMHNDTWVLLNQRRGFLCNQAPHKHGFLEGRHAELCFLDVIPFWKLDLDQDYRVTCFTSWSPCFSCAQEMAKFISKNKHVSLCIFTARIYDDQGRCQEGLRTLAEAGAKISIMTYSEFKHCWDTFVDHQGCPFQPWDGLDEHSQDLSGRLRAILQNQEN
APOBEC3A inh: APOBEC3A ssDNA deaminase inhibitors, primary screen, selectivity assay for APOBEC3G inhibitor project, biochemical, FAM/TAMRA oligo cleavage fluorescence; DNA dC->dU-editing enzyme APOBEC-3A (Homo sapiens), P31941; recombinant A3A, FAM/TAMRA ssDNA deamination fluorescence; inhibition, % at 20 µM; hit rate 0.41% among 330,000; AID 493011, 2011;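 active means at least 40% inhibition at 20 µM here, with at most 30% in a related deaminase screen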;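 further: plate controls were A3A with DMSO for no effect and wells lacking A3A enzyme for full effect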
A3G conf: APOBEC3G deaminase inhibitor retest, confirmation, biochemical, fluorescence, single-stranded DNA substrate, single concentration | shares compounds with A3G deaminase | recombinant A3G ssDNA deaminase, UDG/FAM-TAMRA fluorescence | inhibition, % at 20 µM | hit rate 72% among 890 | AID 493152, 2011;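 active means inhibition reaching a set limit in any replicate at 20 µM, the limit being 80% of the first screen's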
UDG A3G counter: E. coli UDG inhibitors, confirmation, counter-screen for APOBEC3G inhibitor project, biochemical, single concentration, fluorescence, FAM/TAMRA oligo; shares compounds with A3G deaminase; UDG counterscreen; inhibition, % at 20 µM; 710 tested, under 10 active; AID 504715, 2011;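 active means compounds giving 40% or more inhibition at 20 µM in any one of the three replicates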;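 further: plate controls were DMSO wells with UDG and oligo for no effect and DMSO wells lacking both for full effect; inhibitors lower the FAM signal released by uracil excision and alkaline cleavage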
Starred values were filed as active, the others as inactive; . = no result given.

SMILES | GRK2 inh | VLA-4 inh | A3G deaminase | APOBEC3A inh | A3G conf | UDG A3G counter
S=C(c1ccc(-c2cccc(Cl)c2)o1)N1CCOCC1 | 1.0 | 9.9 | 43.3* | -2.8 | 26.4 | 0.0
CCOC(=O)c1cccc(NC(=O)Cn2cc3c(n2)CCC(C)C3)c1 (stereo not drawn) | 1.0 | 0.6 | 46.9* | 1.9 | -2.4 | .
Cc1ccc(C)c(NC(=O)CN(C)C(=O)c2ccc(-n3cncn3)c([N+](=O)[O-])c2)c1 | 1.0 | -8.3 | 68.9* | -4.1 | -8.4 | -0.8
Cc1cccc(OCCn2c(=S)[nH]c3ccccc32)c1 | 0.0 | -8.4 | 62.0* | 8.4 | 45.8* | -1.1
Cc1cc(C(=O)CSc2nc(N)cc(N)n2)c(C)n1-c1cccc(F)c1 | 6.0 | 16.9 | -6.3 | -0.5 | . | .
C/C(=N\Nc1ccccc1C)c1cccnc1 | 0.0 | 9.2 | 60.8* | -5.4 | 12.1 | 0.8
COc1ccc(C)cc1NC(=O)NNC(=O)c1cc2ccccc2cc1O | 1.0 | -9.4 | -6.8 | -6.3 | . | .
O=C(O)/C=C/C(=O)N(CC1CCCO1)C1CC(=O)N(c2c(Cl)cccc2Cl)C1=O (stereo not drawn) | 3.0 | -3.6 | -1.9 | 8.6 | . | .
CCCn1c(=O)c2ccccc2n2c(SCC(=O)Nc3cc(C)on3)nnc12 | 1.0 | -7.4 | -5.0 | -3.4 | . | .
COC(=O)CSc1n[nH]c(=S)s1 | 1.0 | -0.7 | 49.9* | -2.1 | 64.9* | 1.6
Cc1cc(C)c(NC(=O)CSc2nnc(-c3ccncc3)n2Cc2ccco2)c(C)c1 | 2.0 | 9.1 | -0.7 | 0.1 | . | .
CCn1c(C)c(CS(=O)(=O)c2ccccc2)[nH]c1=O | 0.0 | -2.1 | 49.4* | -0.3 | 87.0* | -2.9
CC(=O)Nc1cc(OC(C)=O)c2nonc2c1OC(C)=O | 5.0 | -3.8 | 75.6* | 1.8 | 69.8* | .
O=[N+]([O-])c1ccccc1/C=N/n1c(-c2cccnc2)n[nH]c1=S | 28.0 | -3.5 | 69.4* | -4.2 | 80.5* | -0.7
O=[N+]([O-])c1cc2c(cc1/C=N/n1c(-c3ccccc3)n[nH]c1=S)OCO2 | 1.0 | 0.4 | 54.8* | -2.9 | 83.5* | -3.3
O=C(NCCCN1CCOCC1)c1sc2cc([N+](=O)[O-])ccc2c1Cl | 1.0 | 16.8 | 58.3* | -8.6 | 84.7* | -2.2
CCOC(=O)c1cc(C#N)c(SCC(=O)c2cc(C#N)c(SC)nc2C)[nH]c1=O | 1.0 | -5.7 | 43.3* | 2.2 | 16.5* | -3.9
Cc1cc(OC(C)C(=O)NCC2CCC(C(=O)O)CC2)c2c(C)c(Cc3ccccc3)c(=O)oc2c1 (stereo not drawn) | 4.0 | 1.4 | -10.6 | -3.6 | . | .
COc1ccc(C2c3[nH]c4ccccc4c3CCN2C(=O)c2ccccc2C(C)=O)c(F)c1 (stereo not drawn) | 0.0 | 19.2 | -3.5 | 0.7 | . | .
Nc1cc(Cl)nc(N/N=C/c2ccc([N+](=O)[O-])cc2)n1 | 0.0 | 5.6 | -6.3 | -0.3 | . | .
O=C(CCCSc1nnc(SCCCC(=O)c2ccc(F)cc2)s1)c1ccc(F)cc1 | 2.0 | -2.7 | -5.6 | -2.6 | . | .
O=C(CCCOc1ccccc1)N1CCN(S(=O)(=O)c2cccc(F)c2)CC1 | 4.0 | 12.7 | -5.7 | -1.9 | . | .
CCCCn1c(N)c(N(CC)C(=O)c2ccc(C)cc2)c(=O)[nH]c1=O | 0.0 | 6.2 | 0.6 | -1.7 | . | .
Cc1c(O)cc2c(c1O)C(=O)CC(c1ccc(O)cc1)O2 (stereo not drawn) | 0.0 | 27.9 | 56.4* | 28.9 | 69.3* | .
CC(C)c1ccc(NC(=O)CNC(=O)Cn2cnc3ccccc3c2=O)cc1 | 1.0 | -5.6 | -8.0 | -3.9 | . | .
CC(=O)C(Sc1nn(C)c(=S)s1)C(=O)Nc1ccccc1 (stereo not drawn) | 1.0 | -10.6 | 56.6* | 2.3 | 40.3* | -4.7
O=S(=O)(c1ccccc1)N(F)S(=O)(=O)c1ccccc1 | 0.0 | 13.7 | 46.5* | 0.7 | 53.1* | -2.3
